Laboratory results published in PubChem BioAssay (EPA / NIEHS).
Active and inactive are the calls of the source. Rule for the calls: active = hit-call score of the fitted dose curve at least 0.9, where 1 is the maximum; inactive = score below 0.9.

What was measured:
[1] = read-out: Monokine induced gamma interferon (MIG), CXCL9 (gene 4283); test: BSK_hDFCGF_MIG: BioMAP Diversity Plus: hDFCGF Assay for Monokine induced gamma interferon (MIG) Biomarker Activity (AID 2283063); details: primary human foreskin fibroblasts; actives raise or lower the signal
Method in brief: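 MIG signal, determined by ELISA, reflects 24 h chemical exposure of human skin primary fibroblasts. DMSO serves as negative control and baseline.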

[2] = read-out: Matrix Metallopeptidase 1 (MMP1), MMP1 (gene 4312); test: BSK_hDFCGF_MMP1: BioMAP Diversity Plus: hDFCGF Assay for Matrix Metallopeptidase 1 (MMP1) Biomarker Activity (AID 2283064); details: primary human foreskin fibroblasts; actives raise or lower the signal
Method in brief: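 Primary human foreskin fibroblasts in the hDFCGF system were dosed with test chemical, and MMP1 was measured by ELISA 24 h later. Values come from bidirectional curve fitting against the DMSO baseline.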

[3] = read-out: Vascular cell adhesion molecule 1 (VCAM1), VCAM1 (gene 7412); test: BSK_hDFCGF_VCAM1: BioMAP Diversity Plus: hDFCGF Assay for Vascular cell adhesion molecule 1 (VCAM1) Biomarker Activity (AID 2283065); details: primary human foreskin fibroblasts; actives raise or lower the signal;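 for AC50: VCAM-1 protein level quantified by ELISA after 24 h chemical exposure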
Method in brief: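 Cells are dosed, cultured for 24 h, then VCAM-1 is quantified by ELISA; signal increases and decreases are both fitted relative to DMSO.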

[4] = read-out: Plasminogen activator inhibitor-1 (PAI1), SERPINE1 (gene 5054); test: BSK_hDFCGF_PAI1: BioMAP Diversity Plus: hDFCGF Assay for Plasminogen activator inhibitor-1 (PAI1) Biomarker Activity (AID 2283066); details: primary human foreskin fibroblasts; actives raise or lower the signal
Method in brief: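 Human foreskin fibroblast primary cells, 24 h chemical exposure; PAI-1 measured by ELISA. Bidirectional fitting relative to DMSO; parallel cultures stained with SRB for total protein to flag overt cytotoxicity.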

[5] = read-out: Intercellular Adhesion Molecule 1 (ICAM1), ICAM1 (gene 3383); test: BSK_KF3CT_ICAM1: BioMAP Diversity Plus: KF3CT Assay for Intercellular Adhesion Molecule 1 (ICAM1) Biomarker Activity (AID 2283067); details: primary human keratinocytes with fibroblasts; actives raise or lower the signal
Method in brief: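 Dose the keratinocyte/fibroblast co-culture, wait 24 h, measure ICAM-1 by ELISA, then fit increases or decreases against DMSO. Cytotoxicity is checked in parallel cultures by SRB total-protein staining.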

[6] = read-out: Interferon-gamma inducible Protein 10 (IP10), CXCL10 (gene 3627); test: BSK_KF3CT_IP10: BioMAP Diversity Plus: KF3CT Assay for Interferon-gamma inducible Protein 10 (IP10) Biomarker Activity (AID 2283068); details: primary human keratinocytes with fibroblasts; actives raise or lower the signal
Method in brief: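 KF3CT co-culture (keratinocytes + foreskin fibroblasts), 24 h compound, IP-10 by ELISA; bidirectional fit vs DMSO baseline.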

[7] = BSK_KF3CT_SRB: Viability Assessment in the BioMAP Diversity Plus: KF3CT Assay (AID 2283069); details: primary human keratinocytes with fibroblasts
Method in brief: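 Human primary keratinocyte plus foreskin fibroblast co-culture exposed to chemicals for 24 h. Total protein measured by 0.1% sulforhodamine B staining after 10% TCA fixation, read at 560 nm; bidirectional fitting versus DMSO baseline.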

[8] = read-out: TIMP metallopeptidase inhibitor 2 (TIMP2), TIMP2 (gene 7077); test: BSK_KF3CT_TIMP2: BioMAP Diversity Plus: KF3CT Assay for TIMP metallopeptidase inhibitor 2 (TIMP2) Biomarker Activity (AID 2283071); details: primary human keratinocytes with fibroblasts; actives raise or lower the signal
Method in brief: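 Co-culture of human primary keratinocytes and foreskin fibroblasts, measured 24 h after chemical dosing. TIMP-2 quantified by ELISA and fitted in both directions relative to DMSO. Cytotoxicity checked in parallel cultures by SRB total-protein staining.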

[9] = read-out: Transforming growth factor beta 1 (TGFb1), TGFB1 (gene 7040); test: BSK_KF3CT_TGFb1: BioMAP Diversity Plus: KF3CT Assay for Transforming growth factor beta 1 (TGFb1) Biomarker Activity (AID 2283072); details: primary human keratinocytes with fibroblasts; actives raise or lower the signal
Method in brief: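 Human keratinocyte/foreskin fibroblast co-culture; TGF-b1 measured by ELISA 24 h after dosing, fitted bidirectionally versus DMSO. Cytotoxicity checked in parallel cultures by total protein (SRB staining, 560 nm).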

[10] = read-out: C-C motif chemokine 2 (Homo sapiens) (UniProt P13500); test: BSK_KF3CT_MCP1: BioMAP Diversity Plus: KF3CT Assay for Monocyte Chemoattractant Protein 1 (MCP1/CCL2) Biomarker Activity (AID 2283073); details: primary human keratinocytes with fibroblasts; actives raise or lower the signal
Method in brief: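 Keratinocytes and foreskin fibroblasts were co-cultured, dosed with chemical, and sampled 24 h later. MCP-1 was quantified by ELISA, and the endpoint was analyzed with bidirectional fitting using DMSO as negative control.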

[11] = read-out: Matrix Metallopeptidase 9 (MMP9), MMP9 (gene 4318); test: BSK_KF3CT_MMP9: BioMAP Diversity Plus: KF3CT Assay for Matrix Metallopeptidase 9 (MMP9) Biomarker Activity (AID 2283074); details: primary human keratinocytes with fibroblasts; actives raise or lower the signal;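 for AC50: MMP9 protein level quantified by ELISA in the co-culture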
Method in brief: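 Keratinocyte plus foreskin fibroblast human primary skin co-culture was dosed with chemical and MMP-9 was quantified by ELISA 24 h later. Bidirectional curve fitting used DMSO as negative control and activity baseline.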

[12] = read-out: urokinase plasminogen activator (uPA), PLAU (gene 5328); test: BSK_KF3CT_uPA: BioMAP Diversity Plus: KF3CT Assay for urokinase plasminogen activator (uPA) Biomarker Activity (AID 2283075); details: primary human keratinocytes with fibroblasts; actives raise or lower the signal
Method in brief: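 Human keratinocyte plus foreskin fibroblast primary co-culture exposed to chemical for 24 h. uPA levels were quantified by ELISA, and activity was fitted bidirectionally against a DMSO negative-control baseline.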

[13] = read-out: CD40, CD40 (gene 958); test: BSK_LPS_CD40: BioMAP Diversity Plus: LPS Assay for CD40 Biomarker Activity (AID 2283076); details: primary human HUVEC with PBMC; actives raise or lower the signal
Method in brief: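 CD40 signal, measured by ELISA, is fitted in both directions relative to DMSO vehicle. The system is an LPS-driven human vascular primary co-culture of endothelial cells and PBMC, sampled 24 h after compound addition.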

[14] = read-out: E-selectin (Homo sapiens) (UniProt P16581); test: BSK_LPS_Eselectin: BioMAP Diversity Plus: LPS Assay for Eselectin Biomarker Activity (AID 2283077); details: primary human HUVEC with PBMC; actives raise or lower the signal
Method in brief: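 Signal of E-selectin, detected by ELISA, served as the endpoint; cells were umbilical vein endothelium with PBMC, read 24 h after treatment. DMSO defined baseline, and both increases and decreases were fitted.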

[15] = read-out: Interleukin-8 (IL8), CXCL8 (gene 3576); test: BSK_LPS_IL8: BioMAP Diversity Plus: LPS Assay for Interleukin-8 (IL8) Biomarker Activity (AID 2283078); details: primary human HUVEC with PBMC; actives raise or lower the signal
Method in brief: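 Endothelial cells and PBMC from human donors are co-cultured, treated with chemicals and LPS, then assayed for IL-8 by ELISA after 24 h. Parallel SRB staining (0.1% SRB after 10% TCA fixation, 560 nm) flags cytotoxicity.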

[16] = BSK_LPS_SRB: Viability Assessment in the BioMAP Diversity Plus: LPS Assay (AID 2283079); details: primary human HUVEC with PBMC;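 note: total protein by sulforhodamine B absorbance as a cytotoxicity measure; measured one day after compound addition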
Method in brief: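 Overt cytotoxicity was gauged by sulforhodamine B total-protein staining in a primary human vascular endothelial and mononuclear cell co-culture 24 h post-dosing. Activity was fitted in both directions relative to DMSO.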

[17] = read-out: Interleukin-1 alpha (IL1a), IL1A (gene 3552); test: BSK_LPS_IL1a: BioMAP Diversity Plus: LPS Assay for Interleukin-1 alpha (IL1a) Biomarker Activity (AID 2283080); details: primary human HUVEC with PBMC; actives raise or lower the signal
Method in brief: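 Measured: IL-1 alpha via ELISA at 24 h in LPS-activated human umbilical vein endothelium–PBMC co-culture. Baseline: DMSO, bidirectional fitting.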

[18] = read-out: Monocyte Chemoattractant Protein-1 (MCP1), CCL2 (gene 6347); test: BSK_LPS_MCP1: BioMAP Diversity Plus: LPS Assay for Monocyte Chemoattractant Protein-1 (MCP1) Biomarker Activity (AID 2283081); details: primary human HUVEC with PBMC; actives raise or lower the signal;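 for AC50: secreted MCP-1 protein quantified by ELISA in culture supernatant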
Method in brief: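 LPS-stimulated HUVEC/PBMC co-culture; chemical, 24 h; MCP-1 by ELISA; bidirectional fit vs DMSO; cytotoxicity via SRB (0.1% stain, 10% TCA fix, 560 nm) in parallel wells.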

[19] = BSK_LPS_PGE2: BioMAP Diversity Plus: LPS Assay for Prostaglandin E2 (PGE2) Biomarker Activity (AID 2283082); details: primary human HUVEC with PBMC; actives raise or lower the signal;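 for AC50: secreted prostaglandin E2 measured by ELISA in LPS-stimulated co-culture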
Method in brief: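 HUVEC plus human PBMC co-culture stimulated with LPS; secreted PGE2 quantified by ELISA 24 h after chemical dosing. Activity fitted bidirectionally against DMSO baseline; parallel SRB staining (0.1% SRB after 10% TCA fixation, 560 nm) flags overt cytotoxicity.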

[20] = read-out: Interleukin-1 alpha (IL1a), IL1A (gene 3552); test: BSK_KF3CT_IL1a: BioMAP Diversity Plus: KF3CT Assay for Interleukin-1 alpha (IL1a) Biomarker Activity (AID 2283070); details: primary human keratinocytes with fibroblasts; actives raise or lower the signal
Method in brief: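 Human keratinocyte plus foreskin fibroblast primary co-culture, sampled 24 h after chemical dosing. IL-1a measured by ELISA; responses fitted bidirectionally against DMSO baseline (negative control), so gain or loss of signal both count.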

Measured: AC50

Sequence of E-selectin (Homo sapiens) (P16581 whole entry, looked up): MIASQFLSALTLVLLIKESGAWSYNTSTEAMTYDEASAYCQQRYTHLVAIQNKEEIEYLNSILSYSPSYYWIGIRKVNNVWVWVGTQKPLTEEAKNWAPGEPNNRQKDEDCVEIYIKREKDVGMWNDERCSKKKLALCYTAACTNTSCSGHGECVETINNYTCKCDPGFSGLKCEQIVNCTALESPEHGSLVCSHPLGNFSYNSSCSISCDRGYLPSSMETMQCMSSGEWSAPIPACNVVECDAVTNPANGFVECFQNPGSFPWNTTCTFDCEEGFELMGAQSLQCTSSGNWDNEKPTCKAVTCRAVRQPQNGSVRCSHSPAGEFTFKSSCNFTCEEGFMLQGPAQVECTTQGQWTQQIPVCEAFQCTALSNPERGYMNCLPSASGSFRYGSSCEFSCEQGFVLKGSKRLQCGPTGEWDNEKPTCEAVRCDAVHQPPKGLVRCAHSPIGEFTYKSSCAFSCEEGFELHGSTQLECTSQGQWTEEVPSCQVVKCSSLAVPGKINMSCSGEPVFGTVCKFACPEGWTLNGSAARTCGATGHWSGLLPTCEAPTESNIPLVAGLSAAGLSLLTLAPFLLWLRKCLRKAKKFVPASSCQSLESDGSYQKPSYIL

CSc1ccc(Oc2ccc(S(N)(=O)=O)cc2CN(C)C)cc1C
not listed: [20]
inactive: all other assays above

O=C1CCCCC1
not listed: [8]
inactive: all other assays above

CC(=O)O
not listed: [8]
inactive: all other assays above

S=c1[nH]c2ccccc2s1
active: [19] 12.9 µM
not listed: [20]
inactive: all other assays above

CC(C)(O)c1ccc(CNC(=O)c2cccnc2Oc2ccc(F)cc2)cc1
active: [4] 0.457 µM
not listed: [20]
inactive: all other assays above

O=C1NC(=O)C(c2ccccc2)(c2ccccc2)N1
not listed: [20]
inactive: all other assays above

CCCCOC(=O)CCCCC(=O)OCCCC
not listed: [20]
inactive: all other assays above

OCC(CO)n1cnc(-c2ccc(F)cc2)c1-c1ccnc(Oc2ccccc2)n1
active: [2] 0.909 µM | [3] 1.8 µM | [14] 1.09 µM | [15] 0.544 µM | [17] 0.148 µM | [18] 0.51 µM | [19] 0.356 µM
not listed: [8]
inactive: all other assays above

O=C(N[C@@H](c1ccccc1)[C@@H]1CCCCN1)c1cccc(C(F)(F)F)c1Cl
inactive: [1] | [2] | [3] | [10]
active: [4] 9.69 µM | [5] 30.7 µM | [6] 37.1 µM | [7] 30.3 µM | [8] 12.4 µM | [9] 20 µM | [11] 30.8 µM | [12] 32.5 µM | [13] 20 µM | [14] 5.55 µM | [15] 17.9 µM | [16] 23.4 µM | [17] 20 µM | [18] 22.7 µM | [19] 4.91 µM

COc1ccc(C(=O)Nc2nc3ccccc3c(NCc3ccccc3)c2C#N)cc1
active: [13] 3.97 µM
not listed: [20]
inactive: all other assays above

CCC(C)N(C)C(=O)c1cc2ccccc2c(-c2ccccc2Cl)n1 (stereo unspecified)
not listed: [20]
inactive: all other assays above

CC(N)=O
not listed: [20]
inactive: all other assays above

CCCCC(CC)CO (stereo unspecified)
not listed: [8]
inactive: all other assays above

O=C1OC(c2ccc(O)cc2)(c2ccc(O)cc2)c2ccccc21
active: [3] 31.2 µM | [20] 28.8 µM | [9] 12.6 µM | [11] 29.5 µM | [13] 31.5 µM | [15] 20 µM | [16] 31.9 µM
not listed: [8]
inactive: all other assays above
